Hits are enriched below; roughly 19% of the tested compounds scored in any of these assays.
TDP1 cell CPT = DT40-hTDP1 cell growth loss with CPT | AID 686979 | 420,000 tested, 12% active | chicken DT40 Tdp1-/-;hTDP1 cells + 20 nM CPT, ATP luminescence, 48 h | Potency, µM (highest dose often 46.2 µM), without a hit: at the highest dose activity change, negative = growth inhibition, hits mostly inhibitors; note: potency is the fitted concentration of half-maximal effect; % is set by controls: 0 for no effect and ±100 for the full control effect; nearly all actives have a fitted effect of over 55% in size
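Chicken DT40 Tdp1-/- cells stably complemented with human TDP1 were seeded at 400 cells/well in medium containing 20 nM camptothecin, exposed to pin-transferred compounds, and grown at 37 °C for at least 48 hr. Viability was read as ATP luminescence.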
TDP1 cell noCPT = qHTS for Inhibitors of human tyrosyl-DNA phosphodiesterase 1 (TDP1): qHTS in cells in absence of CPT; DT40 Tdp1-/- hTDP1 cells, no CPT, ATP luminescence, 48 h; Potency, µM (top dose mostly 46.2 µM), for inactives: top-dose activity change, negative = growth inhibition, most hits filed as inhibitors; 420,000 tested, 15% active; AID 686978, 2013; note: potency is the fitted concentration of half-maximal effect; % is set by controls: 0 for no effect and ±100 for the full control effect; nearly all actives have a fitted effect of over 55% in size
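Camptothecin absent (DMSO only). Human TDP1-complemented DT40 knockout cells, 400 cells/well, 37 °C for minimum 48 hr; ATP measured via CellTiter-Glo, 30 min dark incubation, luminescence.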
IL-1B inflam inh = inflammasome signaling inhibition, IL-1 beta readout | THP-1 LPS/ATP IL-1B secretion, AlphaLISA, 16 h; active compounds read low | activity change, % at 57.5 µM | 360,000 tested, 4.7% active | AID 743279; in the data active = activity change below about -50%; inconclusive = mostly about -30% to -49%; note: % is set by controls: 0 for no effect and ±100 for the full control effect
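THP-1 cells pretreated 1 hr with compounds (up to 57.5 uM final), then stimulated with LPS (250 ng/mL final) plus ATP (1.25 mM final); secreted IL-1B measured by AlphaLISA after 16 hr, decreased signal indicating inhibition.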
TGFb inhibitor = blocks TGF-b signaling. HepG2 CAGA-GFP TGF-b/SMAD3 reporter, GFP fluorescence, 18 h; TGF-beta stimulated, 500 pg/mL final. Potency, µM (doses to about 46.1 µM), without a hit: at the top dose activity, negative = inhibition, usual class: inhibitors. 410,000 tested, 1.2% active; note: potency is the fitted concentration of half-maximal effect; % is set by controls: 0 for no effect and ±100 for the full control effect; nearly all actives have a fitted effect of over 65% in size
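Inhibition was scored as loss of TGF-beta-induced (500 pg/mL final, 18 hours, 37 degrees C) GFP in HEPG2 cells carrying a CAGA-GFP reporter, in DMEM with 1% FBS. Well GFP was summed per cell; Activity was normalised to unstimulated and stimulated DMSO wells, then concentration-response fitting.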
ASM inhibitor = blocks human secretory acid sphingomyelinase. Potency, µM (highest dose often 57.5 µM), for the others: at the highest dose activity change, negative = inhibition, hits mostly inhibitors. P17405. 340,000 tested, 0.006% active. placental ASM, HMU-PC fluorogenic substrate, 60 min. AID 504937; note: potency is the fitted concentration of half-maximal effect
Target sequence (P17405 47-631 limits assumed): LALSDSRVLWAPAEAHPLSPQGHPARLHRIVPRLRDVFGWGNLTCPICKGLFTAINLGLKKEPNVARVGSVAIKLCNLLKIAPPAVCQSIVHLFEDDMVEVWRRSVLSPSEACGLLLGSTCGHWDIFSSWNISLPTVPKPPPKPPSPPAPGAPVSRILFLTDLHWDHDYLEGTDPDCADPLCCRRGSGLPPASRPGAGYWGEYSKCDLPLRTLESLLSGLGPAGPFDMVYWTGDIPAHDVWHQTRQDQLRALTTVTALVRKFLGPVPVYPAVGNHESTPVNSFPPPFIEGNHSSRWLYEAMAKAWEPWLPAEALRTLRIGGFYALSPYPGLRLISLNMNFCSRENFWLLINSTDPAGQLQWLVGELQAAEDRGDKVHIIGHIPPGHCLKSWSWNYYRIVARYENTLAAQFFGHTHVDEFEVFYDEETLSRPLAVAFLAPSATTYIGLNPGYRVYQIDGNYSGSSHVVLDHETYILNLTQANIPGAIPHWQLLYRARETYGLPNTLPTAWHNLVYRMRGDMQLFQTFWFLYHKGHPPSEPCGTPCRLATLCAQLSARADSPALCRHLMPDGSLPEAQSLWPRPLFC
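Fluorescence read-out (Ex 386 nm, Em 447 nm) after stopping the reaction at pH 10. Enzyme: ASM from human placenta; substrate HMU-PC0, 9 uM final; 60 min, 37 °C. Compound preincubation 10 min, ambient temperature.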
HepG2 tox = kills HepG2 cells in TGF-b inhibitor counter-screen. HepG2 CAGA-GFP viability, ATP luminescence, 18 h. Potency, µM (doses to about 46.1 µM), inactives show at the highest dose activity change, negative = cytotoxicity, most hits filed as cytotoxic. 410,000 tested, 0.76% active; note: potency is the fitted concentration of half-maximal effect
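HepG2 CAGA-GFP cells (1000/well, DMEM with 1% FBS) received compound, then TGF-beta at 500 pg/mL final, and were incubated 18 hours at 37 degrees C. Viability was read by CellTiter-Glo luminescence. Media-only wells were set as complete cell-killing and DMSO as no toxicity.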
* marks the source's active call; other numbers are inactive results; ? = inconclusive; nt = no result shown; ! = not confirmed by another sample. Unless noted, calls come from the whole dose curve; as a rule, active = well fitted curve in the direction sought with a large enough effect; inconclusive = small, poorly fitted or top-dose-only effect, or another doubt; inactive = no such curve, though single readings can be large; an effect the other way counts as inactive or inconclusive.

SMILES	TDP1 cell CPT	TDP1 cell noCPT	IL-1B inflam inh	TGFb inhibitor	ASM inhibitor	HepG2 tox
Cc1ccc(NC(=O)C2CCN(S(=O)(=O)c3ccc4[nH]c5c(c4c3)CCCCC5)CC2)cc1	13µM*	14.6µM*	nt	?	nt	5.4%
CS(=O)(=O)Cc1ccc(C(=O)Nc2cccc(-c3nc4ccccc4[nH]3)c2)cc1	?	13µM*	-3.5	-2.1%	-6.9%	11.4%
O=C(NC12CC3CC(CC(C3)C1)C2)N1CCC(O)(c2ccc3c(c2)OCO3)CC1	7.31µM*	14.6µM*	-11.5	-5.7%	-2.2%	-37.3%
COc1ccc(Cn2c(=O)[nH]c3cc(C(=O)Nc4ccc(N5CCN(C)CC5)cc4)ccc32)cc1	?	?	-58.9*	?	-0.4%	-29.6%
Cc1cc(-c2csc3ncnc(N4CCN(C)CC4)c23)cc(C)c1C	-21.0%	?	-5.1	5.6%	9.3%	-11.0%
CCc1ccc(-c2cn3c(n2)sc2cc(C(=O)NC4CCCCCC4)ccc23)cc1	11.6µM*	10.3µM*	nt	-15.2%	nt	-3.8%
CCc1ccccc1OCC(=O)Nc1cccc(S(=O)(=O)N2CCCC2)c1	?	16.4µM*	-2.9	?	-2.7%	4.4%
COc1cccc(NS(=O)(=O)c2ccc3[nH]cc(C(=O)N(C)Cc4ccco4)c(=O)c3c2)c1	23.1µM*!	23.1µM*!	-3.4	-0.9%	-0.1%	-6.4%
COc1ccc(-c2noc(N3CCC(C(=O)Nc4ccccc4OC)CC3)n2)cc1	?	?	-25.4	-23.0%	-17.9%	-31.3%
O=C(NCc1ccco1)Nc1ccc(Br)cc1	-18.9%	?	-9.6	1.0%	-2.0%	-14.5%
OCC[C@H]1C[C@H](O)[C@@H](O)[C@@]2(Cc3ccccc3O2)O1	-2.5%	-0.7%	26.0	-11.9%	0.4%	-5.4%
CN1CCCC1CN1CCCC1 (stereo unspecified)	-11.7%	-2.0%	20.0	-0.7%	nt	2.1%
Cc1ccc(CN2C3=NCCCN3c3ccccc32)cc1	14.6µM*	?	-3.5	?	5.3%	-32.7%
CC(=O)C1=C(c2ccc(Br)cc2)N(C(C)=O)n2c(nnc2C2CCCCC2)S1	5.2%	?	nt	0.1%	nt	8.2%
Cc1cccc(Oc2coc3cc(OCC(=O)NC4CCCCC4)ccc3c2=O)c1	20.6µM*	23.1µM*	nt	?	nt	-35.9%
Cc1ccc(N2C(=O)Nc3ccccc3S2(=O)=O)cc1Cl	-16.3%	?	?	-14.2%	-0.3%	-11.8%
CN(C)CCN(Cc1ccco1)S(=O)(=O)c1ccc(-c2ccc(=O)[nH]n2)s1	-1.9%	13.5%	7.5	10.2%	1.8%	2.6%
CCCC(=O)N1CCN(c2nc3c(OC)ccc(Cl)c3s2)CC1	?	-8.2%	?	12.4%	-1.1%	-13.4%
COc1ccc(/C=C/C(=O)NCCc2c[nH]c3ccccc23)cc1OC	?	?	-12.2	-2.5%	-2.2%	-20.8%
CN1CCN(c2ccc(NC(=O)c3cc(S(N)(=O)=O)ccc3N3CCOCC3)cc2)CC1	9.8%	3.5%	-2.4	8.9%	-1.9%	6.1%
CCOc1ccc(N(C(C)C(=O)NCc2ccco2)S(C)(=O)=O)cc1 (stereo unspecified)	-28.3%	-12.7%	23.2	1.3%	2.8%	-0.4%
O=S(=O)(c1ccccc1)c1nc(-c2cccc(Cl)c2)oc1N1CCOCC1	?	18.4µM*	-18.9	4.1%	-8.4%	-22.7%
CCn1c(=N)n(CCO)c2ccccc21	9.8%	-19.0%	43.3	?	7.4%	-2.3%
O=C(CS(=O)c1ccc(C(F)(F)F)cc1[N+](=O)[O-])Oc1ccccc1 (stereo unspecified)	5.8µM*	4.61µM*	-114.1*	?	3.4%	3.55µM*
CCCCC(=O)OC1=C(C(=O)c2ccccc2)N(CCC)S(=O)(=O)c2ccccc21	3.26µM*	2.91µM*	nt	?	nt	-78.3%
SMILES	TDP1 cell CPT	TDP1 cell noCPT	IL-1B inflam inh	TGFb inhibitor	ASM inhibitor	HepG2 tox
O=C(Nc1nnc(CCN2CCCCC2)s1)c1ccc(Cl)cc1Cl	2.7%	5.0%	-8.8	4.0%	-2.4%	-1.2%
COc1ccc(-c2csc(NCCc3nc4cc(Cl)c(Cl)cc4n3CCCO)n2)cc1	?	18.4µM*	-58.4*	?	-26.7%	-2.0%
COc1ccc2c(c1)C(C)=CC(C)(C)N2S(=O)(=O)c1ccc(C)cc1	5.8µM*	5.17µM*	69.5	?	-4.7%	-9.0%
CCOc1cc(C)nc(NCCc2ccc(OC)c(OC)c2)n1	?	20µM*	-56.7*	-28.1%	1.3%	-2.3%
COc1ccc(C2=NN(C(=O)CSc3nccn3C)C(c3ccco3)C2)cc1 (stereo unspecified)	18.4µM*	?	-26.4	-11.7%	4.3%	-6.4%
O=C(NC(=S)N1CCOCC1)c1ccc(F)cc1	-21.6%	-9.2%	-6.8	0.5%	0.7%	-1.8%
COc1cccc(-c2nnc(SCc3ccc(C#N)cc3)n2Cc2ccco2)c1	?	23.1µM*	?	5.0%	-1.0%	1.6%
C[C@H](NC(=O)OC(C)(C)C)c1nnc(SCC(=O)c2ccc(Cl)cc2)o1	16.4µM*	20.6µM*	12.3	-10.8%	1.7%	-25.3%
Cc1cc[n+](CC[n+]2ccc(C)cc2)cc1	-2.1%	-9.4%	38.8	2.0%	-5.2%	-0.6%
Cc1ccccc1Cn1c(NC2CCCC2)nc2c1c(=O)[nH]c(=O)n2C	3.0%	12.0%	0.0	1.7%	2.8%	-3.0%
Cc1csc(SCC(=O)NC2CCCC2)n1	-3.6%	-1.5%	3.0	25.9%	-1.9%	-5.9%
O=C(NC1CCCCC1)C1CC(=O)N(c2ccccc2)C1 (stereo unspecified)	-11.5%	-29.0%	-12.7	-5.1%	-1.0%	5.0%
c1ccc(OCCN2C3=NCCN3c3ccccc32)cc1	-26.8%	?	-3.6	6.9%	1.6%	-9.0%
Cc1cccc(N2CCN(C(=O)CS(=O)(=O)Cc3nc(-c4ccccc4F)oc3C)CC2C)c1 (stereo unspecified)	?	?	17.5	-28.8%	-16.3%	-18.5%
CC(CNC(=O)c1ccc(Cn2c(SCc3ccccc3)nc3cccnc32)cc1)c1ccccc1 (stereo unspecified)	?	20.6µM*	nt	2.3%	nt	-3.4%
CCOC(=O)c1c(NC(=O)COC(=O)c2ncc(Cl)c(Cl)c2Cl)sc(C(=O)N(C)C)c1C	?	-24.4%	?	-2.4%	-8.3%	-17.1%

Compound activity deposited in PubChem BioAssay by National Center for Advancing Translational Sciences (NCATS).
